Unmarked numbers belong to inactive results. Calls come from the whole dose curve; as a rule, active = well fitted cell-killing curve with a large enough effect; inconclusive = small, poorly fitted or top-dose-only effect; inactive = flat fitted curve, though single readings scatter.

The nature of the assay: Cell Viability - LYMP1-003 - Assay at 24 hr (AID 963).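 Note: plate controls were DMSO only for no effect and tetraoctylammonium bromide positive control for full effect.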 The settings on record: LYMP1-003 lymphoblastoid cell viability; series mostly up to 92.2 µM; viability change, negative = cytotoxic: at the top concentration. From the text: NIH Chemical Genomics Center [NCGC]
NIH Molecular Libraries Screening Centers Network [MLSCN]
National Institutes of Environmental Health Sciences [NIEHS]
National Toxicology Program [NTP]
We have developed a 1536-well cell-based assay for quantitative high throughput screening (qHTS) against a number of cell lines to determine in vitro cytotoxicity of small molecules. This particular assay uses a human lymphoblastoid cell line (LYMP1-003) purchased from Coriell Institute for Medical Research.
NCGC Assay Protocol Summary:
The CellTiter-Glo luminescent cell viability assay (Promega) is a homogeneous method to measure the number of viable cells in culture. The end point readout of this assay is based on quantitation of intracellular ATP, an indicator of metabolic activity, using the luciferase reaction. Luciferase catalyzes the oxidation of beetle Luciferin to oxyluciferin and light in the presence of ATP. The luminescent signal is proportional to amount of ATP present.
Using the CellTiter-Glo luminescent cell viability assay, the amount of cellular ATP was measured in the lymphoblastoid cell line with complete culture medium following compound treatment for 24 hours. The assay was performed in opaque white Kalypsys 1536-well plates. In the screen, tetraoctylammonium bromide was used as positive control. Library compounds were measured for their ability to cause acute toxicity in the cell line, as reflected by a decrease in intracellular ATP levels, in a concentration-dependent manner. […] AC50 values were determined from concentration-response data modeled with the standard Hill equation.
qHTS protocol for CellTiter Glo lymphoblastoid cellular assay
[Step] [Parameter] [Value] [Description]
1. Reagent; 5 uL; 2500 lymphoblastoid cells/well
2. Time; 5 hr; 37 C incubation
4. Controls; 23 nL; Tetraoctylammonium bromide 6.4pM to 92 uM
5. Time; 24 hr; 37 C incubation
6. Reagent; 5 uL; CellTiter Glo reagent
7. Time; 30 min; Room Temperature
8. Detection; Luminescence; Viewlux plate reader
Keywords: cell viability, cytotoxicity, lymphoblastoid cell line, luminescence, NTPHTS, NTPHTS_NCGC, NIEHS, DSSTox, MLSMR, MLSCN, NIH Roadmap, qHTS, NCGC
For the molecule `CCCCC/C=C/C=C/C=O`, the “viability change, negative = cytotoxic” value was 1.83%.

Consider `O=[N+]([O-])c1ccc(CCO)cc1`, for which the “viability change, negative = cytotoxic” value is 2.62%.

For the molecule `O=C1OC(=O)c2c(Br)c(Br)c(Br)c(Br)c21`, the “viability change, negative = cytotoxic” value was -4.23%.

Regarding `CCCCCCO`, the “viability change, negative = cytotoxic” value is 2.21%.

In the case of `ClCCl`, the “viability change, negative = cytotoxic” value is 0.568%.

For the molecule `O=P(O)(OCc1ccccc1)OCc1ccccc1`, the “viability change, negative = cytotoxic” value was -6.05%.

As for `COC(=O)CCCC(=O)OC`, the “viability change, negative = cytotoxic” value is 3.41%.

Consider `Nc1ccc(Cl)cc1[N+](=O)[O-]`, for which the “viability change, negative = cytotoxic” value is -11%.

For the molecule `CC(C)(C)OCC1CO1` (stereo not given), the “viability change, negative = cytotoxic” value was 0.707%.

Take `CCN(Cc1ccccc1)c1ccccc1`: the “viability change, negative = cytotoxic” value is 4.01%.

For `Cc1cccc([N+](=O)[O-])c1C(=O)O`, the “viability change, negative = cytotoxic” value is -3.98%.

Regarding `Nc1nc(-c2ccccc2)cs1`, the “viability change, negative = cytotoxic” value was -5.55%.

With `O=C(O)CN(CC(=O)O)CC(=O)O`, the “viability change, negative = cytotoxic” value was 2.41%.

As for `Cc1ccc2nc(-c3ccc(N)cc3)sc2c1S(=O)(=O)O`, the “viability change, negative = cytotoxic” value was -2.73%.

Take `Cc1cc(C)cc([N+](=O)[O-])c1`: the “viability change, negative = cytotoxic” value is 0.394%.

Regarding `Cc1ccc(Br)cc1`, the “viability change, negative = cytotoxic” value was -1.81%.

Turning to `c1ccc2n[nH]nc2c1`, the “viability change, negative = cytotoxic” value is -5.78%.

`CCC(C)=O`: the “viability change, negative = cytotoxic” value is -0.835%.

As for `Cc1ccccc1C#N`, the “viability change, negative = cytotoxic” value was 2.73%.

As for `Cc1cccc(C)c1[N+](=O)[O-]`, the “viability change, negative = cytotoxic” value is 4.68%.

As for `CCOc1ccc(NC(C)=O)cc1N`, the “viability change, negative = cytotoxic” value was 1.1%.

With `CCCCCCC(=O)O`, the “viability change, negative = cytotoxic” value was -1.03%.

For the molecule `CCN(C(=O)N(CC)c1ccccc1)c1ccccc1`, the “viability change, negative = cytotoxic” value is -0.826%.

Consider `Cc1ccc(N(C)C)cc1`, for which the “viability change, negative = cytotoxic” value is -2.59%.

Consider `CCCCCCC=O`, for which the “viability change, negative = cytotoxic” value is -2.66%.

`Nc1nc(CC(=O)O)cs1`: the “viability change, negative = cytotoxic” value is -5.33%.

`Nc1ccccc1[N+](=O)[O-]`: the “viability change, negative = cytotoxic” value is -1.46%.

In the case of `NC(=O)/N=N/C(N)=O`, the “viability change, negative = cytotoxic” value is 0.485%.

For `CCC(C)(C)C`, the “viability change, negative = cytotoxic” value was 0.435%.

For `CCc1ccccc1O`, the “viability change, negative = cytotoxic” value was -2.16%.

With `Cc1ccc(C)c([N+](=O)[O-])c1`, the “viability change, negative = cytotoxic” value was -3.22%.

Take `C=Cc1ccc(C=C)cc1`: the “viability change, negative = cytotoxic” value was -2.63%.

Take `FB(F)F`: the “viability change, negative = cytotoxic” value was -1.68%.

For `Nc1cc([N+](=O)[O-])ccc1C(=O)O`, the “viability change, negative = cytotoxic” value is 0.118%.

Turning to `Cc1ccc2c(c1[N+](=O)[O-])C(=O)c1ccccc1C2=O`, the “viability change, negative = cytotoxic” value is -10.3%.

Consider `C=CCn1c(=O)n(CC=C)c(=O)n(CC=C)c1=O`, for which the “viability change, negative = cytotoxic” value was -0.434%.

As to `CCOC(C)(C)C`, the “viability change, negative = cytotoxic” value is -1.68%.

With `CC(N)CN` (stereo not given), the “viability change, negative = cytotoxic” value is -2.14%.

On to `CCNc1ccccc1`, for which the “viability change, negative = cytotoxic” value is -3.13%.

Turning to `Cc1ccc2ccccc2c1[N+](=O)[O-]`, the “viability change, negative = cytotoxic” value is 1.74%.

For the origin of these results see PubChem BioAssay (NCATS).
